Seven sequences from paper PMC8384837, “Expanding the binding specificity for RNA recognition by a PUF domain” can be followed below.

Common to all, as to assay: yeast three-hybrid, YBZ-1, SC-Leu-His + 0.5 mM 3-AT, 4 days
Holding throughout (conditions): tags: N-Gal4 AD-HA kept; label: inside an RPR1-promoter hybrid RNA with tandem MS2 sites; ssRNA

The target in one test is PUM1 PUF domain R8-CYC (Homo sapiens, UniProt Q14671 828-1176, N1122C;Q1126C). In short, it runs like this:
(§1)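 A centromeric plasmid in strain YBZ-1 co-expressed Pumilio-1 PUF domain libraries, randomized at the three base-contacting residues of each repeat, with matching RNA elements; the strain carries a LexA–MS2 coat fusion and a HIS3 reporter. After four days on SC-Leu (input) or SC-Leu-His + 0.5 mM 3-AT (selection), the repeat regions were PCR-amplified and Illumina-sequenced. The interaction score is the log change in variant frequency from input to selection, using log2 and a pseudocount of 1 where absent.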

A further test concerns the target PUM1 PUF domain R8-AWQ (Homo sapiens, UniProt Q14671 828-1176, N1122A;Y1123W). Put shortly: as §1
In another test the target is PUM1 PUF domain R1-MPR (Homo sapiens, UniProt Q14671 828-1176, S863M;R864P;Q867R). Put shortly: as §1
The target of another test is PUM1 PUF domain R1-KNI (Homo sapiens, UniProt Q14671 828-1176, S863K;R864N;Q867I). In short, it runs like this: as §1
For a further test, the target named is PUM1 PUF domain R1-KCQ (Homo sapiens, UniProt Q14671 828-1176, S863K;R864C). Put shortly: as §1
The next test addresses T1, PUM1 PUF domain R6-IFN (Homo sapiens, UniProt Q14671 828-1176, N1043I;Y1044F;Q1047N).
T1 sequence: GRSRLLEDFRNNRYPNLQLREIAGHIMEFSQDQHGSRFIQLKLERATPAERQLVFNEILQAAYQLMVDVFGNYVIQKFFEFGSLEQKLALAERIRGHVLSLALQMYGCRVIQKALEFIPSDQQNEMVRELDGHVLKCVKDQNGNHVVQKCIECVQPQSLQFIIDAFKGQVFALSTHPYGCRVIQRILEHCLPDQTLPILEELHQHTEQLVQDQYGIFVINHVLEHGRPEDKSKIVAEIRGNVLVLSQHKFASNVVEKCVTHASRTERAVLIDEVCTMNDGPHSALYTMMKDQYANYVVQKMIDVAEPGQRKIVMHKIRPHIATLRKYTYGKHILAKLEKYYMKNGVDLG
Put shortly:
as §1

The next test concerns the target PUM1 PUF domain R5-GSK (Homo sapiens, UniProt Q14671 828-1176, C1007G;R1008S;Q1011K). In short, it runs like this:
as §1

The target of a further test is PUM1 PUF domain R8-RYQ (Homo sapiens, UniProt Q14671 828-1176, N1122R). Put shortly: as §1

Turning to “GGCUAGAACUAGUGGAUCCCCCGGCGCCCGGCGGCUCGAGCCCGGGUAAGCGUAAAUAGUCUGCAUGCCGCCGGGCGCCAUGCCUGCAGGUCGACUCUAGAAAACAUG”, the binding signal with PUM1 PUF domain R8-CYC was 2.77 log2 enrichment (interaction score); with PUM1 PUF domain R8-AWQ, 2.11 log2 enrichment (interaction score).
For “GGCUAGAACUAGUGGAUCCCCCGGCGCCCGGCGGCUCGAGCCCGGGUAAGUGUAAAUCGUCUGCAUGCCGCCGGGCGCCAUGCCUGCAGGUCGACUCUAGAAAACAUG”, the binding signal was 2.06 log2 enrichment (interaction score) in the test with PUM1 PUF domain R1-MPR and 4.2 log2 enrichment (interaction score) in the test with PUM1 PUF domain R1-KNI.
Take “GGCUAGAACUAGUGGAUCCCCCGGCGCCCGGCGGCUCGAGCCCGGGUAAGUGUAAAUUGUCUGCAUGCCGCCGGGCGCCAUGCCUGCAGGUCGACUCUAGAAAACAUG”: the figures for the binding signal with PUM1 PUF domain R1-MPR and with PUM1 PUF domain R1-KCQ were 3.08 log2 enrichment (interaction score) and 3.28 log2 enrichment (interaction score), respectively.
Regarding “GGCUAGAACUAGUGGAUCCCCCGGCGCCCGGCGGCUCGAGCCCGGGUAAGUGAAAAUAGUCUGCAUGCCGCCGGGCGCCAUGCCUGCAGGUCGACUCUAGAAAACAUG”, the binding signal with PUM1 PUF domain R6-IFN was 5.05 log2 enrichment (interaction score).
On to “GGCUAGAACUAGUGGAUCCCCCGGCGCCCGGCGGCUCGAGCCCGGGUAAGUGUUAAUAGUCUGCAUGCCGCCGGGCGCCAUGCCUGCAGGUCGACUCUAGAAAACAUG”, for which the binding signal with PUM1 PUF domain R5-GSK was 2.59 log2 enrichment (interaction score).
As for “GGCUAGAACUAGUGGAUCCCCCGGCGCCCGGCGGCUCGAGCCCGGGUAAGGGUAAAUAGUCUGCAUGCCGCCGGGCGCCAUGCCUGCAGGUCGACUCUAGAAAACAUG”, the binding signal with PUM1 PUF domain R8-RYQ was 2.37 log2 enrichment (interaction score).
On to “GGCUAGAACUAGUGGAUCCCCCGGCGCCCGGCGGCUCGAGCCCGGGUAAGUGUAAAUAGUCUGCAUGCCGCCGGGCGCCAUGCCUGCAGGUCGACUCUAGAAAACAUG”, for which the binding signal was 4.32 log2 enrichment (interaction score) with PUM1 PUF domain R8-RYQ and 3.01 log2 enrichment (interaction score) with PUM1 PUF domain R8-AWQ.
